The values below come from paper PMC5540273 (PLoS ONE, 2017).

One test concerns T1, ADCK3.
T1 construct: gene CABC1

Usually Kd stands for the concentration at which binding is half-saturated. A high value points to lower affinity.

Bounds are passed on as bounds.
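Also: kd values determined as follow-up on hits from a single-replicate KINOMEscan panel screen.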

For the compound `COc1ccccc1-c1ccc2c(NC(=O)C3CC3)n[nH]c2n1` [SB-711239], the dissociation constant Kd in the test on ABL1-phosphorylated is > 10 µM. Still for that read-out and setting: in the case of `O=C1NC(=O)C(N2CCc3ccccc32)=C1c1ccccc1Cl` [SB-373598] it was > 10 µM.

`COc1ccc(C2=C(Nc3cccc(C(=O)O)c3)C(=O)NC2=O)cc1` [SB-390765]: the Kd with ACVR1 is > 10 µM. The same measure, in the same setting: the figure for `Cn1ccc2ncnc(Oc3cccc(C(=O)Nc4ccccc4)c3)c21` is > 10 µM. As to `CC1=C(C(=O)Nc2cc3cn[nH]c3cc2F)C(c2ccc(C(F)(F)F)cc2)CC(=O)N1` (centres unmarked) [GSK429286], the Kd with ACVR2A was > 10 µM. `COc1cccc(NC(=O)NC2CCN(c3ccnc(Nc4ccc(F)cc4)n3)C2)c1` (centres unmarked) [GSK1379721]: the Kd in the test with ACVR2A is > 10 µM. As for `NC(=O)c1nnc2ccccc2c1N`, the Kd in the test with ADCK3 is > 10 µM. As for `Cc1cc(N2Cc3ccccc3C2)nc(Nc2ccc(S(=O)(=O)N3CCOCC3)cc2)n1.Cl` [GSK1669917], the Kd in the test on AKT1 is > 10 µM.
